Source: PubChem
Tau FP inhib: blocks human tau fibril formation measured by polarization; P10636; K18 P301L tau heparin fibrillization, Alexa594 FP, 6 h; Potency, µM (doses to about 57.7 µM), for inactives: at the highest dose activity, negative = inhibition, hits mostly inhibitors; hit rate 0.39% among 280,000; also: potency is read from the fitted curve at half-maximal effect; nearly all actives have a fitted effect of over 55% in size
Target sequence (P10636 561-689 P618L limits assumed): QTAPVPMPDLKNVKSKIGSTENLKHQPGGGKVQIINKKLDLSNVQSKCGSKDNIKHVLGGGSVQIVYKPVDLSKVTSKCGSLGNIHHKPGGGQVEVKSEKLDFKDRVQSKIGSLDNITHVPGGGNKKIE
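Recombinant K18 P301L […], labeled with Alexa 594 at 0.24 uM over 15 uM unlabeled; heparin inducer 20 uM final; 37 C, 6 hr; FP endpoint.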
Tau fluor counter: counter-screen for tau fibril formation inhibitors; tau K18 P301L Alexa594 fluorescence, heparin fibrillization; Potency, µM (titrated, usually from 57.7 µM), for the others: top-dose activity change, negative = decrease; AID 1463; hit rate 0.93% among 280,000; also: potency is read from the fitted curve at half-maximal effect; nearly all actives have a fitted effect of over 55% in size
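Human K18 P301L tau (15 uM unlabeled plus 0.24 uM Alexa 594-labeled, final) in 100 mM sodium acetate pH 7 was mixed with compound and 20 uM heparin and incubated 6 hr at 37 C.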
Coupling enz: inhibits coupling enzyme system, counter-screen for aldolase hits. activity change, negative = inhibition, % at 58.2 µM, hits read low. hit rate 0.67% among 290,000. coupling enzyme system counterscreen, AmpLite Red fluorescence; in the data active = activity change below about -30%
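Activity here indicates interference with the coupling reaction, not aldolase inhibition. Compounds at 57.5 uM final met coupling enzymes for 10 min at RT; substrate and AmpLite Red detection followed, with a 525/598 nm fluorescence read after 20 min.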
Tau fibril ThT: inhibitors of human tau fibril formation, thioflavin T binding | P10636 | recombinant tau K18 P301L (four-repeat tau fragment), heparin-induced fibrillization, ThT fluorescence | Potency, µM (doses to about 57.4 µM), for inactives: at the highest dose activity, negative = inhibition, actives largely listed as inhibitors | hit rate 2.1% among 270,000 | AID 1460; also: potency is read from the fitted curve at half-maximal effect; nearly all actives have a fitted effect of over 55% in size
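In this qHTS, human K18 P301L tau is incubated with compound and heparin for 6 hr at 37 C, and Thioflavin T fluorescence then reports fibril load.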
JMJD2E inh: inhibitors of human JMJD2E histone demethylase. B2RXH2. JMJD2E catalytic domain, FDH-coupled NADH fluorescence (FDH is formaldehyde dehydrogenase). AID 2147. hit rate 1.6% among 230,000. Potency, µM (titrated, usually from 57.1 µM), for inactives: at the highest dose activity change, negative = inhibition, hits mostly inhibitors; active = well fitted inhibition curve with a large enough effect, not every such curve was filed as active; inconclusive = small, poorly fitted or top-dose-only effect, or another doubt; inactive = no such curve, though single readings can be large or run the other way;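 also: potency is read from the fitted curve at half-maximal effect; 0% = wells with enzyme and -100% = buffer wells without enzyme; nearly all actives have a fitted effect of over 50% in size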
Target sequence (B2RXH2 1-337 limits assumed): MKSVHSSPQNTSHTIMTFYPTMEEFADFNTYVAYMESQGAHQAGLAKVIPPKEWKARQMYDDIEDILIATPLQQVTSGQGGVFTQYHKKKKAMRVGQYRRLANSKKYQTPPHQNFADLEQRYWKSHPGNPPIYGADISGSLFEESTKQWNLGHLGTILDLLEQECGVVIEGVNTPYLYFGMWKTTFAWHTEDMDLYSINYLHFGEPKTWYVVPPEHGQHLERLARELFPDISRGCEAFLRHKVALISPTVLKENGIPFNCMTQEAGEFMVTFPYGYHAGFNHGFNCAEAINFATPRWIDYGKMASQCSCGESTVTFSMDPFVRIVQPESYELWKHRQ
Sfp inh: inhibitors of Bacillus subtilis Sfp phosphopantetheinyl transferase | Biochemical Sfp PPTase activity, qHTS | Potency, µM, inactives show largest response in the series, negative = inhibition, actives largely listed as inhibitors | hit rate 3.5% among 310,000;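 also: the enzyme is Sfp with the accession as filed and its product quenches rhodamine fluorescence; potency is read from the fitted curve at half-maximal effect; 0% = enzyme reaction without inhibitor and -100% = no enzyme wells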
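Reaction rates are the 30-min fluorescence difference (ex 525, em 598 nm) in wells containing 15 nM Sfp, 5 uM rhodamine-CoA and 12.5 uM BHQ-2-YbbR at pH 7.6 with 10 mM MgCl2.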
Active calls of the source: *; ? = inconclusive; / = not tested or not shown; [ ] = dose if it differs, or a comment. An excerpt weighted towards active compounds, which were near 5.3% of everything screened. Unless noted, calls follow the shape of the dose curve; as a rule, active = well fitted curve in the direction sought with a large enough effect; inconclusive = small, poorly fitted or top-dose-only effect, or another doubt; inactive = no such curve, though single readings can be large; an effect the other way counts as inactive or inconclusive. Unless noted, % is scaled to controls: 0 for no effect and ±100 for the full control effect.

SMILES	Tau FP inhib	Tau fluor counter	Coupling enz	Tau fibril ThT	JMJD2E inh	Sfp inh
COc1cc2c(cc1CC=C(C)C)C(=O)C[C@@H](c1ccc(O)cc1)O2	/	/	1	/	/	-5%
O=C(O)c1c[nH]c(=S)n1-c1ccc(F)cc1	3%	1%	-6	-3%	-9%	11µM*
CC(=O)c1ccc(-c2ccc(C3C4C=CCCC4(C)C(=O)N3Cc3ccccc3)c(F)c2)cc1 (centres undefined)	/	/	-5	/	/	?
Cc1ccc(-c2ccc(/C=C3\C(=O)ON=C3c3ccccc3)o2)c([N+](=O)[O-])c1	-12%	?	-1	16µM*	-4%	22µM*
COCCN1CCn2c(nc3cc(NC(=O)NC4CCCCC4)ccc32)C1	8%	-29%	-31*	?	?	-7%
CCOC(=O)C1=C(O)/C(=C\c2ccc(CNC(=O)C(=O)Nc3ccccc3)o2)N=C1C	7%	3%	-28	9%	-6%	32µM*
COc1ccc(-c2nc3cnc(N4CCN(C)CC4)nc3n(CCC#N)c2=O)cc1	/	/	-2	/	/	25%
CC1=NN(c2ccc(Cl)cc2)C(=O)/C1=C\c1cccn1-c1ccc(S(N)(=O)=O)cc1	11%	11µM*[quencher]	2	7.1µM*	-2%	0%
COc1cccc([C@@H]2Oc3ccc(Br)cc3C(=O)[C@H]2OC(=O)NS(=O)(=O)c2ccc(F)cc2)c1	-9%	-10%	-1	-11%	3%	-5%
Oc1ccc(/C=N/n2c(COc3ccccc3)n[nH]c2=S)cc1O	/	/	-2	/	/	56µM*
Cc1ccc(C2=N/C(=C\c3c(C)nn(-c4ccccc4)c3N3CCCC3)C(=O)O2)cc1	2%	-16%	1	13µM*	?	-12%
COc1ccc(OC)c(C(=O)CSc2nnc(Cc3cccs3)n2C)c1	0%	2%	-12	-1%	?	45µM*
Nc1ccccc1Nc1cc(-c2ccccc2)nn1-c1cccc(Cl)c1	?	11µM*[quencher]	-6	?	?	14%
Cc1cc(OCCOCCNCc2ccccc2)ccc1C(C)C	/	/	0	/	/	79µM*
Cc1ccc(C(=O)Oc2csc(=S)n2C(=O)c2ccc(C)cc2)cc1	?	-30%	0	10µM*	?	45µM*
COc1ccc(C(Nc2ccccn2)c2oc(CO)cc(=O)c2O)cc1 (centres undefined)	14%	5%	-17	?	?	?
O=C1/C(=C/c2ccco2)SC(=S)N1CC1CCCO1 (centres undefined)	?	?	-13	20µM*	11µM*	18µM*
CCCCNC(=O)CCCn1c(=O)c2ccccc2n(Cc2ccccc2C)c1=O	-4%	-1%	/	-7%	/	/
O=C1C2C3C=CC(CNS(=O)(=O)c4ccccc4)(O3)C2C(=O)N1c1ccc(Cl)cc1 (centres undefined)	?	-5%	4	-19%	7%	25µM*
O=C(CSc1nnc(CNC(=O)c2ccco2)o1)c1ccccc1	-8%	-10%	3	-5%	7%	71µM*
CCc1ccc(NC(=O)C(CC)Sc2nc3cc4c(cc3c(=O)n2Cc2ccco2)OCO4)cc1 (centres undefined)	5%	-10%	0	-7%	-5%	45µM*
C/C(=N/NC(=O)c1cc(O)c(O)c(O)c1)c1ccc([N+](=O)[O-])cc1	3%	?	-10	3.5µM*	-17%	3.2µM*
CCOc1ccc(C(=O)c2cn(Cc3ccc(Cl)cc3)c3cc(OC)c(OC)cc3c2=O)cc1	3%	-6%	/	-8%	/	/
CC(=O)Nc1cccc(NC(=O)c2cc3c(=O)n4cccc(C)c4nc3n2C)c1	-6%	-6%	/	-6%	/	/
COC(=O)c1c(NC(=S)Nc2ccc(F)cc2[N+](=O)[O-])sc2c1CCCCC2	3%	-12%	2	-9%	-9%	14µM*
SMILES	Tau FP inhib	Tau fluor counter	Coupling enz	Tau fibril ThT	JMJD2E inh	Sfp inh
Cc1c(Cc2ccccc2)sc(/N=C/c2ccc3ccccc3c2)c1C(N)=O	3%	-19%	-2	-16%	?	-25%
Cc1noc(C)c1-c1nccc(N2CCN(C)CC2)n1	/	/	-1	/	/	4%
CCSc1ncc(Cl)c(C(=O)Nc2sc3c(c2C(=O)NCCCOC)CCCC3)n1	-9%	-16%	/	-17%	/	/
COc1cc(/C=N/n2cc(-c3ccccc3)[nH]c2=S)cc(OC)c1O	12%	?	-3	20µM*	?	20µM*
O=C(COc1ccccc1Cl)Nc1nnc(S(=O)(=O)N2CCCC2)s1	-1%	?	-1	?	/	15%
c1cc(CN2CCCNCCNCCCNCC2)ccc1CN1CCCNCCNCCCNCC1	/	/	-2	/	/	-4%
S=c1nc(-c2ccco2)[nH][nH]1	-2%	-10%	1	-7%	?	28µM*
CCC(=O)Nc1sc(Cc2ccc3c(c2)OCO3)c(C)c1C(N)=O	-7%	-18%	1	/	-4%	40µM*
COc1ccc(OC)c(Nc2nc3ccccc3nc2-n2nc(C)cc2C)c1	?	13µM*[quencher]	/	-10%	/	/
O=C(Nc1cccc(S(=O)(=O)N2CCOCC2)c1)c1cn(-c2ccccc2)nc1-c1ccccc1	25µM*	?	-5	6%	-17%	17%
COc1ccc(NC(=O)/C(C#N)=C\C=C\c2ccco2)cc1	13%	-9%	-4	2.5µM*	6%	-26%
CCNC(=O)N1c2ccc(OC)cc2C(C)=CC1(C)C	-5%	-21%	-40*	?	?	-18%
NC(=S)NCCCC(N)C(=O)O (centres undefined)	?	-15%	/	?	-5%	/
COc1ccc(OC)c(S(=O)(=O)Nc2ccc(O)c(Sc3ncn[nH]3)c2)c1	-3%	-6%	-4	-9%	-8%	35µM*
O=c1c2ccccc2n(Cc2cccc(F)c2)c(=O)n1Cc1ccccc1Cl	?	?	/	-9%	/	/
Nc1nc(-c2ccc3c(c2)OCCO3)c(CC(=O)O)s1	/	/	4	/	/	-20%
Cn1c(NN)nc2sc3c(c2c1=O)CC(C)(C)OC3	9%	6%	-4	12%	-4%	?
Cc1cccc(CNc2ccnc(-c3ccccc3Cl)n2)c1	/	/	0	/	/	-12%
N#Cc1cc2ccccc2nc1SCc1ccccn1	-7%	-28%	2	16µM*	-13%	-21%
c1ccc(-c2nn[nH]n2)c(Nc2cccc3c2CCCC3)c1	/	/	10	/	/	7%
Oc1ccccc1-c1nc(-c2cccs2)c(-c2cccs2)[nH]1	?	4.5µM*[quencher]	/	14µM*	/	/
N#C/C(=C\c1ccc(N2CCOCC2)o1)C(=O)NCCc1ccccc1	11%	-27%	3	8.9µM*	40µM*	5%
CO[C@H]1COC(=O)[C@H](C)NC(=O)[C@@H](C)COC(=O)[C@H]2CCCN2C(=O)C/C=C\[C@H]1C	1%[11.6 µM]	-12%[11.6 µM]	1	-13%[11.5 µM]	/	10%
